We go through six sequences from PMC11006913.

Where a chain is given by its changes, count along the chain named.

Holding throughout (experiment): PBM; 200 nM protein, PBS
What all share (conditions): dsDNA, one strand shown

Test [1] addresses HOXB4 (Homo sapiens, UniProt P17483 148-234).
Test [2] addresses T1, VENTX (Homo sapiens, UniProt O95231 78-163, R121Q).
T1 sequence: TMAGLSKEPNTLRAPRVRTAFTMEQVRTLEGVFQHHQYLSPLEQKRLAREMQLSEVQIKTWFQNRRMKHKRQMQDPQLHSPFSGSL

Test [3] deals with HOXA4 (Homo sapiens, UniProt Q00056 201-287, W262R).
Chain of HOXA4 (Homo sapiens, UniProt Q00056 201-287, W262R) (Q00056 201-287 W262R): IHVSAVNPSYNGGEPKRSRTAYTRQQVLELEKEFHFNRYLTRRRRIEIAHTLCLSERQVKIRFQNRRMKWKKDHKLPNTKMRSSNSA
The next test concerns the target ALX4 (Homo sapiens, UniProt Q9H161 200-286).
Test [4] deals with T2, PAX4 (Homo sapiens, UniProt O43316 9-242, R200K).
T2 sequence: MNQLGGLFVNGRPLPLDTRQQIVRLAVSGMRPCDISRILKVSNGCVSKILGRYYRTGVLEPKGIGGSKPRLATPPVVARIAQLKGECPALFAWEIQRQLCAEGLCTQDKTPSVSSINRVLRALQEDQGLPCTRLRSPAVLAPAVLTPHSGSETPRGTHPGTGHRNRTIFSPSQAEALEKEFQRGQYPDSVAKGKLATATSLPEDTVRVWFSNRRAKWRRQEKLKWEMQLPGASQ

The target in test [5] is PRRX1 (Homo sapiens, UniProt P54821 80-166, F113S).
Chain of PRRX1 (Homo sapiens, UniProt P54821 80-166, F113S) (P54821 80-166 F113S): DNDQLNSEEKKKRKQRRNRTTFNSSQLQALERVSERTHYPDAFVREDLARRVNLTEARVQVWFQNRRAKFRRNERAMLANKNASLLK
In test [6] the target is T3, VENTX (Homo sapiens, UniProt O95231 78-163, Y115F).
T3 sequence: T1 sequence with Y38F, Q44R

In another test the target is HOXA2 (Homo sapiens, UniProt O43364 129-215, R185T).
Chain of HOXA2 (O43364 129-215 R185T): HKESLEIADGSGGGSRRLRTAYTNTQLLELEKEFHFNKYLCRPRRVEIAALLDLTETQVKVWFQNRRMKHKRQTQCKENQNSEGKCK
Test [7] addresses HOXA4 (Homo sapiens, UniProt Q00056 201-287, R217L).
Test [8] deals with HOXB4 (Homo sapiens, UniProt P17483 148-234, V174I).
Chain of HOXB4 (Homo sapiens, UniProt P17483 148-234, V174I) (P17483 148-234 V174I): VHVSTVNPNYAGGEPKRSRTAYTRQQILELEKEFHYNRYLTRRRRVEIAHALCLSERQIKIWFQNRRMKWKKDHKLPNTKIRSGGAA
For test [9], the target named is T4, PAX4 (Homo sapiens, UniProt O43316 9-242, R200Q).
T4 sequence: T2 sequence with K192Q

Test [10] deals with T5, PAX4 (Homo sapiens, UniProt O43316 9-242, F177V).
T5 sequence: T2 sequence with F169V, K192R

Test [11] concerns the target HOXA4 (Homo sapiens, UniProt Q00056 201-287).
Test [12] addresses MSX2 (Homo sapiens, UniProt P35548 130-214).
Test [13] has as its target T6, PAX4 (Homo sapiens, UniProt O43316 9-242, F177Y).
T6 sequence: T2 sequence with F169Y, K192R

Test [14] concerns the target MSX2 (Homo sapiens, UniProt P35548 130-214, F161Y).
Test [15] concerns the target HOXA4 (Homo sapiens, UniProt Q00056 201-287, W262F).
The target in test [16] is PRRX1 (Homo sapiens, UniProt P54821 80-166).
Chain of PRRX1 (Homo sapiens, UniProt P54821 80-166) (P54821 80-166): as the sequence (P54821 80-166 F113S) above, with S34F counted along it
Test [17] addresses VAX1 (Homo sapiens, UniProt Q5SQQ9 86-172, T142I).
Test [18] addresses VAX1 (Homo sapiens, UniProt Q5SQQ9 86-172, K157R).

Chain of ALX4 (Q9H161 200-286): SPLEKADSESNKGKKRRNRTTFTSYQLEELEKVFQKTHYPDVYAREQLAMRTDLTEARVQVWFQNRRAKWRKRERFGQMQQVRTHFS
Chain of MSX2 (Homo sapiens, UniProt P35548 130-214) (P35548 130-214): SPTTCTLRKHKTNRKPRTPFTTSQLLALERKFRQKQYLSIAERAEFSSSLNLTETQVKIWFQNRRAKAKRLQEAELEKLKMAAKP
Chain of MSX2 (Homo sapiens, UniProt P35548 130-214, F161Y) (P35548 130-214 F161Y): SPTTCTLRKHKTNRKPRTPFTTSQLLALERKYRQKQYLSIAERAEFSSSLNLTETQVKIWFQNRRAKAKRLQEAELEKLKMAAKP
Chain of HOXA4 (Homo sapiens, UniProt Q00056 201-287, W262F) (Q00056 201-287 W262F): as the sequence (Q00056 201-287 W262R) above, with R62F counted along it
Chain of VAX1 (Homo sapiens, UniProt Q5SQQ9 86-172, K157R) (Q5SQQ9 86-172 K157R): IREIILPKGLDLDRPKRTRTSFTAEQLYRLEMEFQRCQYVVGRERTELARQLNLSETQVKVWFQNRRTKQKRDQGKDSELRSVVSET
Chain of HOXA4 (Homo sapiens, UniProt Q00056 201-287, R217L) (Q00056 201-287 R217L): as the sequence (Q00056 201-287 W262R) above, with R17L, R62W counted along it
Chain of HOXA4 (Homo sapiens, UniProt Q00056 201-287) (Q00056 201-287): as the sequence (Q00056 201-287 W262R) above, with R62W counted along it
Chain of HOXB4 (Homo sapiens, UniProt P17483 148-234) (P17483 148-234): as the sequence (P17483 148-234 V174I) above, with I27V counted along it
Chain of VAX1 (Homo sapiens, UniProt Q5SQQ9 86-172, T142I) (Q5SQQ9 86-172 T142I): as the sequence (Q5SQQ9 86-172 K157R) above, with T57I, R72K counted along it

For AATTAATC, the binding signal in the test with HOXB4 [1] was 13.2 upbm affinity estimate (log intensity, higher = more binding, comparable within an allelic series); with VENTX [2], 11.8 upbm affinity estimate (log intensity, higher = more binding, comparable within an allelic series); in the test with HOXA4 [3], 10.6 upbm affinity estimate (log intensity, higher = more binding, comparable within an allelic series); with ALX4 it was 13.9 upbm affinity estimate (log intensity, higher = more binding, comparable within an allelic series); with PAX4 [4], 11.9 upbm affinity estimate (log intensity, higher = more binding, comparable within an allelic series); with PRRX1 [5], 11.3 upbm affinity estimate (log intensity, higher = more binding, comparable within an allelic series). Moreover, the binding signal with VENTX [6] is 11.5 upbm affinity estimate (log intensity, higher = more binding, comparable within an allelic series); in the test with HOXA2, 12.6 upbm affinity estimate (log intensity, higher = more binding, comparable within an allelic series); with HOXA4 [7] it was 12.3 upbm affinity estimate (log intensity, higher = more binding, comparable within an allelic series); with HOXB4 [8], 13.9 upbm affinity estimate (log intensity, higher = more binding, comparable within an allelic series); with PAX4 [9] it was 12.2 upbm affinity estimate (log intensity, higher = more binding, comparable within an allelic series); in the test with PAX4 [10], 10.7 upbm affinity estimate (log intensity, higher = more binding, comparable within an allelic series). The binding signal is 13.9 upbm affinity estimate (log intensity, higher = more binding, comparable within an allelic series) with HOXA4 [11]; 13.3 upbm affinity estimate (log intensity, higher = more binding, comparable within an allelic series) in the test with MSX2 [12]; 11.2 upbm affinity estimate (log intensity, higher = more binding, comparable within an allelic series) in the test with PAX4 [13]; 13 upbm affinity estimate (log intensity, higher = more binding, comparable within an allelic series) in the test with MSX2 [14]; 11.3 upbm affinity estimate (log intensity, higher = more binding, comparable within an allelic series) with HOXA4 [15]; 13.3 upbm affinity estimate (log intensity, higher = more binding, comparable within an allelic series) with PRRX1 [16].

In the case of AACAATTA, the binding signal was 11.7 upbm affinity estimate (log intensity, higher = more binding, comparable within an allelic series) with VENTX [2]; 10.6 upbm affinity estimate (log intensity, higher = more binding, comparable within an allelic series) with HOXA4 [3]; 13.6 upbm affinity estimate (log intensity, higher = more binding, comparable within an allelic series) with ALX4; 11.1 upbm affinity estimate (log intensity, higher = more binding, comparable within an allelic series) with PRRX1 [5]; 11.9 upbm affinity estimate (log intensity, higher = more binding, comparable within an allelic series) with HOXA4 [7]; 13.6 upbm affinity estimate (log intensity, higher = more binding, comparable within an allelic series) with HOXB4 [8]. Besides, the binding signal with HOXA4 [11] is 13.6 upbm affinity estimate (log intensity, higher = more binding, comparable within an allelic series); with MSX2 [12] it was 13.9 upbm affinity estimate (log intensity, higher = more binding, comparable within an allelic series); with MSX2 [14] it was 13.5 upbm affinity estimate (log intensity, higher = more binding, comparable within an allelic series); in the test with HOXA4 [15], 11.3 upbm affinity estimate (log intensity, higher = more binding, comparable within an allelic series).

Consider GGCAGGCC, for which the binding signal with HOXB4 [1] is 7.41 upbm affinity estimate (log intensity, higher = more binding, comparable within an allelic series); in the test with PAX4 [4] it was 9.11 upbm affinity estimate (log intensity, higher = more binding, comparable within an allelic series); in the test with HOXB4 [8], 7.33 upbm affinity estimate (log intensity, higher = more binding, comparable within an allelic series); with PAX4 [9] it was 9.21 upbm affinity estimate (log intensity, higher = more binding, comparable within an allelic series); with PAX4 [10] it was 9.13 upbm affinity estimate (log intensity, higher = more binding, comparable within an allelic series); in the test with PAX4 [13], 9.09 upbm affinity estimate (log intensity, higher = more binding, comparable within an allelic series).

GTCAATTA: the binding signal was 13.3 upbm affinity estimate (log intensity, higher = more binding, comparable within an allelic series) with HOXB4 [1]; 11.7 upbm affinity estimate (log intensity, higher = more binding, comparable within an allelic series) with VENTX [2]; 10.5 upbm affinity estimate (log intensity, higher = more binding, comparable within an allelic series) in the test with HOXA4 [3]; 13.9 upbm affinity estimate (log intensity, higher = more binding, comparable within an allelic series) in the test with ALX4; 11 upbm affinity estimate (log intensity, higher = more binding, comparable within an allelic series) in the test with PRRX1 [5]; 12.9 upbm affinity estimate (log intensity, higher = more binding, comparable within an allelic series) with HOXA2. Further, the binding signal is 12.1 upbm affinity estimate (log intensity, higher = more binding, comparable within an allelic series) with HOXA4 [7]; 13.9 upbm affinity estimate (log intensity, higher = more binding, comparable within an allelic series) in the test with HOXB4 [8]; 13.8 upbm affinity estimate (log intensity, higher = more binding, comparable within an allelic series) with HOXA4 [11]; 13.8 upbm affinity estimate (log intensity, higher = more binding, comparable within an allelic series) with MSX2 [12]; 13.4 upbm affinity estimate (log intensity, higher = more binding, comparable within an allelic series) in the test with MSX2 [14]; 13.1 upbm affinity estimate (log intensity, higher = more binding, comparable within an allelic series) with VAX1 [17]. Also, the binding signal with HOXA4 [15] was 11.3 upbm affinity estimate (log intensity, higher = more binding, comparable within an allelic series); in the test with PRRX1 [16] it was 13.3 upbm affinity estimate (log intensity, higher = more binding, comparable within an allelic series); in the test with VAX1 [18] it was 13.2 upbm affinity estimate (log intensity, higher = more binding, comparable within an allelic series).

Take ATAATTAG: the binding signal is 13.6 upbm affinity estimate (log intensity, higher = more binding, comparable within an allelic series) in the test with HOXB4 [1]; 12.4 upbm affinity estimate (log intensity, higher = more binding, comparable within an allelic series) in the test with VENTX [2]; 10.9 upbm affinity estimate (log intensity, higher = more binding, comparable within an allelic series) with HOXA4 [3]; 14.4 upbm affinity estimate (log intensity, higher = more binding, comparable within an allelic series) with ALX4; 12 upbm affinity estimate (log intensity, higher = more binding, comparable within an allelic series) in the test with PAX4 [4]; 11.9 upbm affinity estimate (log intensity, higher = more binding, comparable within an allelic series) with PRRX1 [5]. The binding signal in the test with VENTX [6] is 12.3 upbm affinity estimate (log intensity, higher = more binding, comparable within an allelic series); with HOXA2 it was 13.9 upbm affinity estimate (log intensity, higher = more binding, comparable within an allelic series); with HOXA4 [7] it was 12.7 upbm affinity estimate (log intensity, higher = more binding, comparable within an allelic series); with HOXB4 [8] it was 14.3 upbm affinity estimate (log intensity, higher = more binding, comparable within an allelic series); with PAX4 [9], 12.6 upbm affinity estimate (log intensity, higher = more binding, comparable within an allelic series); with PAX4 [10] it was 10.8 upbm affinity estimate (log intensity, higher = more binding, comparable within an allelic series). Moreover, the binding signal with HOXA4 [11] is 14.2 upbm affinity estimate (log intensity, higher = more binding, comparable within an allelic series); with MSX2 [12], 14.1 upbm affinity estimate (log intensity, higher = more binding, comparable within an allelic series); in the test with PAX4 [13], 11.3 upbm affinity estimate (log intensity, higher = more binding, comparable within an allelic series); with MSX2 [14], 13.7 upbm affinity estimate (log intensity, higher = more binding, comparable within an allelic series); with VAX1 [17], 13.9 upbm affinity estimate (log intensity, higher = more binding, comparable within an allelic series); in the test with HOXA4 [15], 12.3 upbm affinity estimate (log intensity, higher = more binding, comparable within an allelic series). Further, the binding signal was 13.7 upbm affinity estimate (log intensity, higher = more binding, comparable within an allelic series) with PRRX1 [16] and 13.9 upbm affinity estimate (log intensity, higher = more binding, comparable within an allelic series) with VAX1 [18].

On to TAATTGCA, for which the binding signal is 11.8 upbm affinity estimate (log intensity, higher = more binding, comparable within an allelic series) with VENTX [2]; 11.6 upbm affinity estimate (log intensity, higher = more binding, comparable within an allelic series) with VENTX [6]; 12.7 upbm affinity estimate (log intensity, higher = more binding, comparable within an allelic series) with HOXA2; 11.9 upbm affinity estimate (log intensity, higher = more binding, comparable within an allelic series) with HOXA4 [7]; 13.9 upbm affinity estimate (log intensity, higher = more binding, comparable within an allelic series) with MSX2 [12]; 13.6 upbm affinity estimate (log intensity, higher = more binding, comparable within an allelic series) with MSX2 [14]. Further, the binding signal was 12.5 upbm affinity estimate (log intensity, higher = more binding, comparable within an allelic series) with VAX1 [17] and 12.4 upbm affinity estimate (log intensity, higher = more binding, comparable within an allelic series) with VAX1 [18].
